Data as given in the supplement of paper PMC10981050.
Where a name gives a salt, the structure may show the parent alone.

Tested on: MARIMO
Experiment: cell viability relative to vehicle control; higher = less cytotoxic
Conditions: 10 µM; SRSF2 genotype: SRSF2 wt/wt
In short: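 Mutant clones made by CRISPR editing and their isogenic wild-type counterparts, from four leukaemia lines, were exposed to a single 10 µM dose of each library compound for 48 h. The supernatant was then removed and CellTiter-Glo luminescence was read. Viability was reported as percent of the on-plate vehicle control.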

Structure (SMILES) | cell viability
O=C(CCc1ccc(O)cc1)c1c(O)cc(O[C@@H]2O[C@H](CO)[C@@H](O)[C@H](O)[C@H]2O)cc1O [Trilobatin] | 105%
CC(C)n1nc(-c2ccc3oc(N)nc3c2)c2c(N)ncnc21 | 32.7%
COc1ccc(COc2ccc(Cc3cnc(N)nc3N)cc2OC)cc1 | 92.8%
COc1cc(O)c(C(=O)Nc2nc(C(=O)NCCN(C(C)C)C(C)C)cs2)cc1OC [Acotiamide hydrochloride] | 98.8%
CC(=O)N1C[C@H](O)C[C@H]1C(=O)O [Oxaceprol] | 109%
C/C=C(/C)C(=O)O[C@H]1[C@@H](OC(=O)CC(C)C)c2c(ccc3ccc(=O)oc23)OC1(C)C [Praeruptorin E] | 53.9%
CC(C)[C@H](O)C(=O)N[C@@H](C)C(=O)N[C@@H]1C(=O)N(C)CCc2ccccc21 | 107%
O=C(O)C1=CO[C@@H](O[C@@H]2O[C@H](CO)[C@@H](O)[C@H](O)[C@H]2O)[C@@H]2C(CO)=CC[C@H]12 [Geniposidic acid] | 105%
NC(=O)[C@@H]1CC[C@@H]2CN1C(=O)N2OS(=O)(=O)O [Avibactam sodium] | 106%
Oc1cc(O)c2c(c1)OC(c1ccc(O)c(O)c1)C(OC1(c3ccc(O)c(O)c3)Oc3cc(O)cc(O)c3C(O)C1O)C2 (stereo not given) [Proanthocyanidins] | 98.7%
CC(=O)OCC(=O)[C@@]1(O)[C@H](C)C[C@H]2[C@@H]3CCC4=CC(=O)C=C[C@]4(C)[C@@]3(F)[C@@H](O)C[C@@]21C [Dexamethasone acetate] | 104%
CCNC1(C(N)=O)CCN(c2ncnc3c2nc(-c2ccccc2Cl)n3-c2ccc(Cl)cc2)CC1 | 101%
COc1cc(Cc2cnc(N)nc2N)cc(OC)c1OC [Trimethoprim] | 104%
CCOC(=O)CC(=O)N1CCSC1COc1ccccc1OC (stereo not given) [Moguisteine] | 108%
O=C(O)C=CCCCCCCCO [Royal jelly acid] | 105%
COc1cc2c(cc1O)CC[n+]1cc3c(OC)c(OC)ccc3cc1-2 [Jatrorrhizine chloride] | 92.9%
CC(C)(C)S(=O)(=O)c1ccc2nccc(Nc3n[nH]c4ccc(F)cc34)c2c1 | 99.5%
Nc1c(Br)cc(Br)cc1CN[C@H]1CC[C@H](O)CC1 [Ambroxol HCl] | 102%

Structure (SMILES) | cell viability
CN(C)CCCCC(=O)Nc1ccc(NC(=S)NC(=O)c2ccc(C(C)(C)C)cc2)cc1 [Tenovin-6] | 1.85%
Nc1nc2n[nH]nc2c(=O)[nH]1 [Azaguanine-8] | 68.1%
OCCOCCN1CCN(C(c2ccccc2)c2ccc(Cl)cc2)CC1 (stereo not given) [Hydroxyzine 2HCl] | 88.6%
c1cc2c(c3c1C[C@H]1c4cc5c(cc4CCN1C3)OCO5)OCO2 [Stylopine hydrochloride] | 96.3%
COc1c(-c2ccc3cc(NS(C)(=O)=O)ccc3c2)cc(-n2ccc(=O)[nH]c2=O)cc1C(C)(C)C [S5402 Dasabuvir(ABT-333).cdx] | 89.6%
OC[C@H]1O[C@@H](n2cnc3c(O)nc(O)nc32)[C@H](O)[C@@H]1O [Xanthosine] | 101%
CCOc1ccccc1N=Nc1c(C)[nH]n(-c2nc(-c3ccccc3)cs2)c1=O | 96.5%
Cc1ccc([C@@H]2O[C@H](CO)[C@@H](O)[C@H](O)[C@H]2O)cc1Cc1ccc(-c2ccc(F)cc2)s1 [Canagliflozin] | 90.3%
O=S1(=O)CCN(CN2CCS(=O)(=O)NC2)CN1 [Taurolidine] | 111%
CC(=O)OCC(=O)[C@@]1(O)CC[C@H]2[C@@H]3CCC4=CC(=O)CC[C@]4(C)[C@@]3(F)[C@@H](O)C[C@@]21C [Fludrocortisone acetate] | 109%
CCCCC(CC)COC(=O)C=Cc1ccc(OC)cc1 (stereo not given) [Octinoxate] | 109%
NC(=O)c1ccc(-c2nc(-c3ccc4c(c3)OCCO4)c(-c3ccccn3)[nH]2)cc1 | 103%
Cc1cc(-c2cc(C)c(NCCCS(=O)(=O)O)c(C)c2)cc(C)c1N | 111%
Cc1cn(-c2cc(NC(=O)c3ccc(C)c(Nc4nccc(-c5cnccn5)n4)c3)cc(C(F)(F)F)c2)cn1 [Radotinib] | 111%
O=c1c2ccccc2oc2ccccc12 [Xanthone (Genicide)] | 102%
Nc1nc2c(ncn2COCCO)c(=O)[nH]1 [Acyclovir (Aciclovir)] | 98.3%
CC(=O)O[C@]1(C(C)=O)CC[C@H]2[C@@H]3C[C@H](C)C4=CC(=O)CC[C@]4(C)[C@H]3CC[C@@]21C [Medroxyprogesterone acetate] | 73%
